Publication PMC11006913

Experiments:
Test in all cases: PBM; 200 nM protein, PBS
Conditions in all cases: dsDNA, one strand shown
HESX1 [1] = molecular target: HESX1 (Homo sapiens, UniProt Q9UBX0 95-180, R165K)
SHOX [2] = molecular target: SHOX (Homo sapiens, UniProt O15266 103-189)
ALX4 = ALX4 (Homo sapiens, UniProt Q9H161 200-286, Q225E)
HESX1 [3] = molecular target: HESX1 (Homo sapiens, UniProt Q9UBX0 95-180)
MSX2 = MSX2 (Homo sapiens, UniProt P35548 130-214, R199I)
ALX1 [4] = molecular target: ALX1 (Homo sapiens, UniProt Q15699 118-204, L144V)
ALX3 [5] = molecular target: ALX3 (Homo sapiens, UniProt O95076 139-225, N203Q)
SHOX [6] = molecular target: SHOX (Homo sapiens, UniProt O15266 103-189, R173C)
ALX1 [7] = molecular target: ALX1 (Homo sapiens, UniProt Q15699 118-204, L144R)
ALX3 [8] = molecular target: ALX3 (Homo sapiens, UniProt O95076 139-225)
PROP1 [9] = molecular target: PROP1 (Homo sapiens, UniProt O75360 56-141)
HESX1 [10] = molecular target: HESX1 (Homo sapiens, UniProt Q9UBX0 95-180, R109Q)
PROP1 [11] = molecular target: PROP1 (Homo sapiens, UniProt O75360 56-141, R99H)
ALX3 [12] = molecular target: ALX3 (Homo sapiens, UniProt O95076 139-225, L168Q)
HESX1 [13] = molecular target: HESX1 (Homo sapiens, UniProt Q9UBX0 95-180, P111T)
ALX3 [14] = molecular target: ALX3 (Homo sapiens, UniProt O95076 139-225, L168V)
PROP1 [15] = molecular target: PROP1 (Homo sapiens, UniProt O75360 56-141, F88S)
HESX1 [16] = molecular target: HESX1 (Homo sapiens, UniProt Q9UBX0 95-180, F115L)
ALX1 [17] = molecular target: ALX1 (Homo sapiens, UniProt Q15699 118-204)
ALX3 [18] = molecular target: ALX3 (Homo sapiens, UniProt O95076 139-225, N203S)
ALX3 (Homo sapiens, UniProt O95076 139-225, N203S), sequence (O95076 139-225 N203S): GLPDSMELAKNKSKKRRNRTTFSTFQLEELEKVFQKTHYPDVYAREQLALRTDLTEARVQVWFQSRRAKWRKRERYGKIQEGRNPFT

ALX1 (Homo sapiens, UniProt Q15699 118-204), sequence (Q15699 118-204): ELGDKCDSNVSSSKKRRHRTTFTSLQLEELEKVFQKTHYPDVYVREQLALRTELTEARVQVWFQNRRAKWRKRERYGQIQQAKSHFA
ALX3 (Homo sapiens, UniProt O95076 139-225, N203Q), sequence (O95076 139-225 N203Q): as the sequence (O95076 139-225 N203S) above, with S65Q counted along it
SHOX (Homo sapiens, UniProt O15266 103-189, R173C), sequence (O15266 103-189 R173C): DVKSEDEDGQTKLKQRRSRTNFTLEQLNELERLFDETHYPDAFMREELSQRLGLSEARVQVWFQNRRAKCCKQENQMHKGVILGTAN
HESX1 (Homo sapiens, UniProt Q9UBX0 95-180, P111T), sequence (Q9UBX0 95-180 P111T): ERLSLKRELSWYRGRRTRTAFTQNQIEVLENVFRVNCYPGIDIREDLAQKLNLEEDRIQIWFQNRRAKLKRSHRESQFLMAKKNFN
HESX1 (Homo sapiens, UniProt Q9UBX0 95-180, F115L), sequence (Q9UBX0 95-180 F115L): as the sequence (Q9UBX0 95-180 P111T) above, with T17P, F21L counted along it
ALX3 (Homo sapiens, UniProt O95076 139-225, L168V), sequence (O95076 139-225 L168V): as the sequence (O95076 139-225 N203S) above, with L30V, S65N counted along it
PROP1 (Homo sapiens, UniProt O75360 56-141), sequence (O75360 56-141): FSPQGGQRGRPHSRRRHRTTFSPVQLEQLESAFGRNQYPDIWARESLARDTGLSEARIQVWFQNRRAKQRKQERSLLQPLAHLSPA
HESX1 (Homo sapiens, UniProt Q9UBX0 95-180, R109Q), sequence (Q9UBX0 95-180 R109Q): as the sequence (Q9UBX0 95-180 P111T) above, with R15Q, T17P counted along it
HESX1 (Homo sapiens, UniProt Q9UBX0 95-180, R165K), sequence (Q9UBX0 95-180 R165K): as the sequence (Q9UBX0 95-180 P111T) above, with T17P, R71K counted along it
PROP1 (Homo sapiens, UniProt O75360 56-141, F88S), sequence (O75360 56-141 F88S): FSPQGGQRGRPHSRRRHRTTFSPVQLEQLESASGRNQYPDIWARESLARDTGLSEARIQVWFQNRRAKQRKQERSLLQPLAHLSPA
ALX1 (Homo sapiens, UniProt Q15699 118-204, L144R), sequence (Q15699 118-204 L144R): as the sequence (Q15699 118-204) above, with L27R counted along it
ALX3 (Homo sapiens, UniProt O95076 139-225), sequence (O95076 139-225): as the sequence (O95076 139-225 N203S) above, with S65N counted along it
ALX4, sequence (Q9H161 200-286 Q225E): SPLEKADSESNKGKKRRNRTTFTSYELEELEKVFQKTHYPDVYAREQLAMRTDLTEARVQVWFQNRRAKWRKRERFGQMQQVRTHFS
PROP1 (Homo sapiens, UniProt O75360 56-141, R99H), sequence (O75360 56-141 R99H): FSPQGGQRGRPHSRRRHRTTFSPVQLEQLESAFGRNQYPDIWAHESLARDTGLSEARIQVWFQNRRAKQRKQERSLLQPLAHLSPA
HESX1 (Homo sapiens, UniProt Q9UBX0 95-180), sequence (Q9UBX0 95-180): as the sequence (Q9UBX0 95-180 P111T) above, with T17P counted along it
ALX1 (Homo sapiens, UniProt Q15699 118-204, L144V), sequence (Q15699 118-204 L144V): as the sequence (Q15699 118-204) above, with L27V counted along it
MSX2, sequence (P35548 130-214 R199I): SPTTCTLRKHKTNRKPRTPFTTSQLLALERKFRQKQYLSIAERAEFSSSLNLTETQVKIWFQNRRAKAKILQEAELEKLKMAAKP
SHOX (Homo sapiens, UniProt O15266 103-189), sequence (O15266 103-189): as the sequence (O15266 103-189 R173C) above, with C71R counted along it
ALX3 (Homo sapiens, UniProt O95076 139-225, L168Q), sequence (O95076 139-225 L168Q): as the sequence (O95076 139-225 N203S) above, with L30Q, S65N counted along it

AATTAGTC
binding signal (HESX1 [1]): 11.5 upbm affinity estimate (log intensity, higher = more binding, comparable within an allelic series) | binding signal (SHOX [2]): 11.7 upbm affinity estimate (log intensity, higher = more binding, comparable within an allelic series) | binding signal (ALX4): 12.8 upbm affinity estimate (log intensity, higher = more binding, comparable within an allelic series) | binding signal (HESX1 [3]): 11.8 upbm affinity estimate (log intensity, higher = more binding, comparable within an allelic series) | binding signal (MSX2): 12.3 upbm affinity estimate (log intensity, higher = more binding, comparable within an allelic series) | binding signal (ALX1 [4]): 11.5 upbm affinity estimate (log intensity, higher = more binding, comparable within an allelic series) | binding signal (ALX3 [5]): 8.3 upbm affinity estimate (log intensity, higher = more binding, comparable within an allelic series) | binding signal (SHOX [6]): 9.37 upbm affinity estimate (log intensity, higher = more binding, comparable within an allelic series) | binding signal (ALX1 [7]): 11.1 upbm affinity estimate (log intensity, higher = more binding, comparable within an allelic series) | binding signal (ALX3 [8]): 12.2 upbm affinity estimate (log intensity, higher = more binding, comparable within an allelic series) | binding signal (PROP1 [9]): 11.1 upbm affinity estimate (log intensity, higher = more binding, comparable within an allelic series) | binding signal (HESX1 [10]): 8.88 upbm affinity estimate (log intensity, higher = more binding, comparable within an allelic series) | binding signal (PROP1 [11]): 11 upbm affinity estimate (log intensity, higher = more binding, comparable within an allelic series) | binding signal (ALX3 [12]): 10.3 upbm affinity estimate (log intensity, higher = more binding, comparable within an allelic series) | binding signal (HESX1 [13]): 10.4 upbm affinity estimate (log intensity, higher = more binding, comparable within an allelic series) | binding signal (ALX3 [14]): 9.88 upbm affinity estimate (log intensity, higher = more binding, comparable within an allelic series) | binding signal (PROP1 [15]): 7.67 upbm affinity estimate (log intensity, higher = more binding, comparable within an allelic series) | binding signal (HESX1 [16]): 7.67 upbm affinity estimate (log intensity, higher = more binding, comparable within an allelic series) | binding signal (ALX1 [17]): 12.1 upbm affinity estimate (log intensity, higher = more binding, comparable within an allelic series) | binding signal (ALX3 [18]): 8.39 upbm affinity estimate (log intensity, higher = more binding, comparable within an allelic series)

ATAATTGA
binding signal (HESX1 [1]): 13.1 upbm affinity estimate (log intensity, higher = more binding, comparable within an allelic series) | binding signal (SHOX [2]): 12.3 upbm affinity estimate (log intensity, higher = more binding, comparable within an allelic series) | binding signal (ALX4): 13.3 upbm affinity estimate (log intensity, higher = more binding, comparable within an allelic series) | binding signal (HESX1 [3]): 13.1 upbm affinity estimate (log intensity, higher = more binding, comparable within an allelic series) | binding signal (MSX2): 12.8 upbm affinity estimate (log intensity, higher = more binding, comparable within an allelic series) | binding signal (ALX1 [4]): 11.7 upbm affinity estimate (log intensity, higher = more binding, comparable within an allelic series) | binding signal (ALX3 [5]): 8.47 upbm affinity estimate (log intensity, higher = more binding, comparable within an allelic series) | binding signal (SHOX [6]): 9.68 upbm affinity estimate (log intensity, higher = more binding, comparable within an allelic series) | binding signal (ALX1 [7]): 11.5 upbm affinity estimate (log intensity, higher = more binding, comparable within an allelic series) | binding signal (ALX3 [8]): 12.5 upbm affinity estimate (log intensity, higher = more binding, comparable within an allelic series) | binding signal (PROP1 [9]): 11.6 upbm affinity estimate (log intensity, higher = more binding, comparable within an allelic series) | binding signal (HESX1 [10]): 9.23 upbm affinity estimate (log intensity, higher = more binding, comparable within an allelic series) | binding signal (PROP1 [11]): 11.8 upbm affinity estimate (log intensity, higher = more binding, comparable within an allelic series) | binding signal (ALX3 [12]): 10.7 upbm affinity estimate (log intensity, higher = more binding, comparable within an allelic series) | binding signal (HESX1 [13]): 11.7 upbm affinity estimate (log intensity, higher = more binding, comparable within an allelic series) | binding signal (ALX3 [14]): 10.2 upbm affinity estimate (log intensity, higher = more binding, comparable within an allelic series) | binding signal (PROP1 [15]): 7.86 upbm affinity estimate (log intensity, higher = more binding, comparable within an allelic series) | binding signal (HESX1 [16]): 8.13 upbm affinity estimate (log intensity, higher = more binding, comparable within an allelic series) | binding signal (ALX1 [17]): 12.3 upbm affinity estimate (log intensity, higher = more binding, comparable within an allelic series) | binding signal (ALX3 [18]): 8.62 upbm affinity estimate (log intensity, higher = more binding, comparable within an allelic series)

CAATTACC
binding signal (HESX1 [1]): 12.7 upbm affinity estimate (log intensity, higher = more binding, comparable within an allelic series) | binding signal (SHOX [2]): 11.8 upbm affinity estimate (log intensity, higher = more binding, comparable within an allelic series) | binding signal (ALX4): 12.9 upbm affinity estimate (log intensity, higher = more binding, comparable within an allelic series) | binding signal (HESX1 [3]): 12.6 upbm affinity estimate (log intensity, higher = more binding, comparable within an allelic series) | binding signal (MSX2): 12.7 upbm affinity estimate (log intensity, higher = more binding, comparable within an allelic series) | binding signal (ALX1 [4]): 11.6 upbm affinity estimate (log intensity, higher = more binding, comparable within an allelic series) | binding signal (ALX3 [5]): 8.27 upbm affinity estimate (log intensity, higher = more binding, comparable within an allelic series) | binding signal (SHOX [6]): 9.24 upbm affinity estimate (log intensity, higher = more binding, comparable within an allelic series) | binding signal (ALX1 [7]): 11.3 upbm affinity estimate (log intensity, higher = more binding, comparable within an allelic series) | binding signal (ALX3 [8]): 12.4 upbm affinity estimate (log intensity, higher = more binding, comparable within an allelic series) | binding signal (PROP1 [9]): 11.3 upbm affinity estimate (log intensity, higher = more binding, comparable within an allelic series) | binding signal (HESX1 [10]): 8.97 upbm affinity estimate (log intensity, higher = more binding, comparable within an allelic series) | binding signal (PROP1 [11]): 11.5 upbm affinity estimate (log intensity, higher = more binding, comparable within an allelic series) | binding signal (ALX3 [12]): 10.3 upbm affinity estimate (log intensity, higher = more binding, comparable within an allelic series) | binding signal (HESX1 [13]): 10.9 upbm affinity estimate (log intensity, higher = more binding, comparable within an allelic series) | binding signal (ALX3 [14]): 9.72 upbm affinity estimate (log intensity, higher = more binding, comparable within an allelic series) | binding signal (PROP1 [15]): 7.4 upbm affinity estimate (log intensity, higher = more binding, comparable within an allelic series) | binding signal (HESX1 [16]): 7.62 upbm affinity estimate (log intensity, higher = more binding, comparable within an allelic series) | binding signal (ALX1 [17]): 12.4 upbm affinity estimate (log intensity, higher = more binding, comparable within an allelic series) | binding signal (ALX3 [18]): 8.36 upbm affinity estimate (log intensity, higher = more binding, comparable within an allelic series)

TCAATTAA
binding signal (HESX1 [1]): 13.4 upbm affinity estimate (log intensity, higher = more binding, comparable within an allelic series) | binding signal (SHOX [2]): 12.4 upbm affinity estimate (log intensity, higher = more binding, comparable within an allelic series) | binding signal (ALX4): 13.8 upbm affinity estimate (log intensity, higher = more binding, comparable within an allelic series) | binding signal (HESX1 [3]): 13.2 upbm affinity estimate (log intensity, higher = more binding, comparable within an allelic series) | binding signal (MSX2): 12.8 upbm affinity estimate (log intensity, higher = more binding, comparable within an allelic series) | binding signal (ALX1 [4]): 12 upbm affinity estimate (log intensity, higher = more binding, comparable within an allelic series) | binding signal (ALX3 [5]): 8.44 upbm affinity estimate (log intensity, higher = more binding, comparable within an allelic series) | binding signal (SHOX [6]): 9.85 upbm affinity estimate (log intensity, higher = more binding, comparable within an allelic series) | binding signal (ALX1 [7]): 11.7 upbm affinity estimate (log intensity, higher = more binding, comparable within an allelic series) | binding signal (ALX3 [8]): 12.7 upbm affinity estimate (log intensity, higher = more binding, comparable within an allelic series) | binding signal (PROP1 [9]): 11.6 upbm affinity estimate (log intensity, higher = more binding, comparable within an allelic series) | binding signal (HESX1 [10]): 9.91 upbm affinity estimate (log intensity, higher = more binding, comparable within an allelic series) | binding signal (PROP1 [11]): 12 upbm affinity estimate (log intensity, higher = more binding, comparable within an allelic series) | binding signal (ALX3 [12]): 11 upbm affinity estimate (log intensity, higher = more binding, comparable within an allelic series) | binding signal (HESX1 [13]): 11.9 upbm affinity estimate (log intensity, higher = more binding, comparable within an allelic series) | binding signal (ALX3 [14]): 10.5 upbm affinity estimate (log intensity, higher = more binding, comparable within an allelic series) | binding signal (PROP1 [15]): 7.83 upbm affinity estimate (log intensity, higher = more binding, comparable within an allelic series) | binding signal (HESX1 [16]): 7.87 upbm affinity estimate (log intensity, higher = more binding, comparable within an allelic series) | binding signal (ALX1 [17]): 12.6 upbm affinity estimate (log intensity, higher = more binding, comparable within an allelic series) | binding signal (ALX3 [18]): 8.6 upbm affinity estimate (log intensity, higher = more binding, comparable within an allelic series)
